# In the library only some 19% were active in any assay of this set; here they are far more common.
# IL-1B inflam inh = qHTS for Inhibitors of Inflammasome Signaling: IL-1-beta AlphaLISA Primary Screen | THP-1 LPS/ATP IL-1B secretion, AlphaLISA, 16 h; stronger effect = lower value | activity change, % at 57.5 µM | 360,000 tested, 4.7% active; in the data active = activity change below about -50%; inconclusive = mostly about -30% to -49%
#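 THP-1 cells pretreated 1 hr with compounds (up to 57.5 uM final), then stimulated with LPS (250 ng/mL final) plus ATP (1.25 mM final); secreted IL-1B measured by AlphaLISA after 16 hr, decreased signal indicating inhibition.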
# DT40 TDP1 CPT = qHTS for Inhibitors of human tyrosyl-DNA phosphodiesterase 1 (TDP1): qHTS in cells in presence of CPT | chicken DT40 Tdp1-/-;hTDP1 cells + 20 nM CPT, ATP luminescence, 48 h | Potency, µM (titrated, usually from 46.2 µM), for inactives: top-dose activity change, negative = growth inhibition, most hits filed as inhibitors | 420,000 tested, 12% active | AID 686979, 2013; note: potency is the fitted concentration of half-maximal effect; nearly all actives have a fitted effect of over 55% in size
#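 Chicken DT40 Tdp1-/- cells complemented with human TDP1, 400 cells/well, exposed to compounds plus 20 nM camptothecin for at least 48 h at 37 C; viability read as ATP content by CellTiter-Glo luminescence.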
# DT40 TDP1 no CPT = qHTS for Inhibitors of human tyrosyl-DNA phosphodiesterase 1 (TDP1): qHTS in cells in absence of CPT; DT40 Tdp1-/- hTDP1 cells, no CPT, ATP luminescence, 48 h; Potency, µM (titrated, usually from 46.2 µM), for the others: at the top dose activity change, negative = growth inhibition, actives largely listed as inhibitors; 420,000 tested, 15% active; note: potency is the fitted concentration of half-maximal effect; nearly all actives have a fitted effect of over 55% in size
#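 Stably hTDP1-transfected Tdp1-null chicken DT40 cells were treated with library compounds minus camptothecin and grown for at least 48 hr at 37 °C, after which cellular ATP was quantified by luminescence.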
# HT1080 IDH1KD tx = qHTS for induction of synthetic lethality in tumor cells producing 2HG: qHTS for the HT-1080-IDH1KD cell line; HT-1080 IDH1 knockdown viability, ATP luminescence, 48 h; Potency, µM (doses to about 46.1 µM), without a hit: top-dose activity, negative = toxicity, actives largely listed as cytotoxic; 360,000 tested, 2% active;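 note: potency is the fitted concentration of half-maximal effect; 0% = DMSO wells and -100% = cell-free medium wells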
#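 Assay cells: HT-1080 with IDH1 knockdown, 750 per well, RPMI/5% FBS. Exposure: 48 h at 37 °C following 2 h pre-incubation. Read: CellTiter-Glo luminescence; fitted concentration-response, curve class assigned.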
# HT1080-NT tox = qHTS for induction of synthetic lethality in tumor cells producing 2HG: qHTS for the HT-1080-NT fibrosarcoma cell line. HT-1080-NT fibrosarcoma viability, CellTiter-Glo ATP luminescence, 48 h. Potency, µM (titrated, usually from 46.1 µM), inactives show at the top dose activity, negative = less viability, hits mostly cytotoxic. 360,000 tested, 1.6% active. AID 686970, 2013;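 note: NT is the 2HG producing partner of a matched IDH1 knockdown line; potency is the fitted concentration of half-maximal effect; 0% = DMSO-treated cells and -100% = media-only wells without cells; nearly all actives have a fitted effect of over 55% in size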
#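 A 48-hour cytotoxicity screen used HT-1080-NT cells plated 2 hours before compound delivery. ATP-based CellTiter-Glo luminescence measured viability, normalized to DMSO and no-cell controls.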
# ELG1 DNA repair = qHTS screen for small molecules that inhibit ELG1-dependent DNA repair in human embryonic kidney (HEK293T) cells expressing luciferase-tagged ELG1; HEK293T ELG1-luciferase reporter, luminescence, 16 h; DNA damage induced by 5-fluorouridine; AID 504467, 2011; 330,000 tested, 2.3% active; Potency, µM (doses to about 46.1 µM), for the others: top-dose activity change, negative = inhibition, most hits filed as inhibitors; note: potency is the fitted concentration of half-maximal effect; nearly all actives have a fitted effect of over 55% in size
#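 In this reporter screen, reduction of luminescence relative to DMSO vehicle indicated activity. Compounds and 5-fluorouridine were added together to 2,000 cells per well, incubated for 16 hr at 37 °C, then developed with ONE-Glo.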
# Active calls of the source: *; ? = inconclusive; / = not tested or not shown. Unless noted, calls come from the whole dose curve; as a rule, active = well fitted curve in the direction sought with a large enough effect; inconclusive = small, poorly fitted or top-dose-only effect, or another doubt; inactive = no such curve, though single readings can be large; an effect the other way counts as inactive or inconclusive. Unless noted, % is set by controls: 0 for no effect and ±100 for the full control effect.
SMILES,IL-1B inflam inh,DT40 TDP1 CPT,DT40 TDP1 no CPT,HT1080 IDH1KD tx,HT1080-NT tox,ELG1 DNA repair
CCOc1ccc(NC(=O)Cn2c(=O)n(Cc3ccc(C(=O)NCc4ccc5c(c4)OCO5)cc3)c(=O)c3ccccc32)cc1,/,-20%,-7%,/,/,/
CCOc1ccc(Nc2nc3ccccc3n3cnnc23)cc1,0,?,23µM*,2%,-2%,?
N#Cc1ccc(CN2CCC3(CC2)CCN(S(=O)(=O)c2ccccc2)CC3)cc1,/,?,16µM*,/,/,/
COc1ccc(-c2nc3cnc(Oc4cccc(Cl)c4)nc3n(CCC#N)c2=O)cc1,/,?,-11%,/,/,/
CCOC(=O)C1CCCN(S(=O)(=O)c2ccc(Br)s2)C1 (stereo not drawn),0,?,-14%,-4%,4%,-7%
Cc1nn(CC(=O)N2c3ccccc3NC(=O)C2(C)C)c(C)c1[N+](=O)[O-],-9,-10%,?,-5%,-3%,8%
CC1=C(C(=O)N2CCCCCC2)CC(CC(=O)NCc2cccs2)C(=O)N1Cc1ccccc1 (stereo not drawn),-16,-27%,?,16%,9%,/
COCCn1c2nc(=O)n(-c3ccccc3)c(=O)c-2nc2ccccc21,68,?,12µM*,?,-21%,/
COc1ccc(Br)cc1CNC(=O)CCCn1c(=O)c2cccn2c2cccnc21,/,?,18µM*,/,/,/
Cc1cccc(CSc2nc3cc(C(=O)NC4CCCC4)ccc3c(=O)n2Cc2ccccc2)c1,/,-20%,-22%,/,/,/
O=C(O)CCC(=O)OCCN(Cc1ccc(Oc2ccc([N+](=O)[O-])cc2)cc1)C(=O)C(Cl)Cl,4,18µM*,?,-5%,4%,/
CCOC(=O)c1cccc(NC(=O)N2CC(CC)Oc3ccccc32)c1 (stereo not drawn),/,?,16µM*,/,/,/
CC(C)c1ccc2[nH]c(O)c(N=NC(=O)c3ccc(CSc4nncn4C)cc3)c2c1,?,23µM*,16µM*,-5%,-7%,?
CCN1CCN(Cc2ccc(NC(=O)c3cc(NC(=O)c4ccno4)cc(OC)c3)cc2C(F)(F)F)CC1,?,?,23µM*,-21%,-23%,2%
Cc1cc(C(=O)NC2CCCc3c2cnn3-c2ccc(C)c(C)c2)nc(C)n1 (stereo not drawn),24,?,16µM*,-19%,-1%,-15%
O=C(C[C@@H]1CC[C@H](NC(=O)Nc2ccc(F)cc2)[C@@H](CO)O1)NCc1cccc(F)c1,17,-25%,-26%,15%,8%,/
CCCNC(=O)c1cc(C2CCCN(C(=O)C3CCCCC3)C2)on1 (stereo not drawn),31,-18%,-12%,?,13%,/
O=C(N/N=C/c1c(O)ccc2ccccc12)c1[nH]ncc1Br,99,2.6µM*,4.6µM*,?,?,?
CCCn1c(N/N=C\C=C\c2ccccc2)nc2c1c(=O)[nH]c(=O)n2C,1,15µM*,16µM*,0%,1%,?
Clc1ccc2c(NCc3ccccn3)ccnc2c1,13,?,-13%,-4%,-1%,-15%
Cc1cc(C)nc(Sc2c(C)nn(-c3ccccc3)c2C)n1,7,?,21µM*,-1%,1%,-13%
COc1cccc(C(=O)OCC(=O)Nc2ccc(N3CCOCC3)cc2)c1,11,1%,-10%,4%,-1%,?
Fc1ccccc1/C=N/Nc1ncnc2nc[nH]c12,69,-6%,-26%,-1%,-13%,?
N/C(COc1ncn(-c2ccccc2)n1)=N\S(=O)(=O)c1ccc(Cl)cc1Cl,-17,?,-28%,-19%,-3%,16µM*
CCC1CN(C(=O)NCc2ccccc2)c2ccccc2O1 (stereo not drawn),-25,-13%,?,0%,2%,-7%
SMILES,IL-1B inflam inh,DT40 TDP1 CPT,DT40 TDP1 no CPT,HT1080 IDH1KD tx,HT1080-NT tox,ELG1 DNA repair
O=C(COc1ccccc1)Nc1ccc(OCc2cc(=O)n3ccsc3n2)cc1,/,-10%,-12%,/,/,/
CCOC(=O)Cc1ccc(NC(=O)Nc2nnc(N3CCCCC3C)s2)cc1 (stereo not drawn),/,12µM*,12µM*,/,/,/
Cc1cc2c(c(-c3cnccn3)c1)OC(CNC(=O)c1cc(C(C)C)[nH]n1)C2 (stereo not drawn),/,-24%,-23%,/,/,/
CCCS(=O)(=O)N1CCC(n2c(C)nc3cccnc32)CC1,/,18µM*,18µM*,/,/,/
COc1ccccc1N1CCN(C(=O)c2ccc3c(c2)N(Cc2cc(C)ccc2C)C(=O)c2ccccc2S3(=O)=O)CC1,/,-123%,?,/,/,/
CC/C(=N\NC(=O)c1ccc(-c2ccccc2)cc1)C12CC3CC(CC(C3)C1)C2,12,-14%,13µM*,-10%,-11%,13%
COCCC(=O)Nc1ccc2c(c1)CN(C(=O)c1ccc(CSC)o1)CC2,11,-28%,2.9µM*,1%,-3%,3%
CC(Oc1ccc(Br)cc1)C(=O)Nc1ccncc1 (stereo not drawn),12,?,?,-15%,?,5.2µM*
COc1ccc(-c2nc3ccc(C(=O)NCC(OC)OC)cc3nc2-c2ccc(OC)cc2)cc1,-16,10µM*,8.2µM*,-15%,-16%,16µM*
COc1ccc(OC2CCN(S(=O)(=O)c3ccc(OC)cc3)CC2)cc1,19,?,?,-13%,-14%,15µM*
Cc1nnc(NC(=O)c2ccc(S(=O)(=O)C(F)F)cc2)s1,-8,-13%,-1%,12%,9%,?
COC(=O)N1CCC2(CCCN(Cc3cc(C(F)(F)F)cc(C(F)(F)F)c3)C2)CC1,/,-2%,1%,/,/,/
Cc1ccc(-c2cc(C(=O)Nc3ccccn3)c3ccccc3n2)o1,-24,?,23µM*,-4%,3%,?
COc1ccc(C(C)(C)C)cc1NC(=O)CCCN1C(=O)CN(C)C1=O,-4,-10%,-15%,2%,8%,1%
CC1(C)C2CCC(C2)C1C/C=N/NC(N)=S (stereo not drawn),-30,?,?,?,-9%,-18%
Cc1ccccc1S(=O)(=O)NC(=O)C1(C)CCN1C(=O)Cc1ccccc1Cl (stereo not drawn),19,-7%,3%,29%,19%,/
CCN(CC)c1cc2c(c3c1ccn3C)C1CCC2C1 (stereo not drawn),21,26µM*,?,1%,6%,/
